From PubChem BioAssay (EPA / NIEHS)
Active and inactive are the calls of the source. Rule for the calls: active = hit-call score of the fitted dose curve at least 0.9, where 1 is the maximum; inactive = score below 0.9.

Experiments:
[1] = ATG_E_Box_CIS: Attagene CIS-FACTORIAL HepG2 Assay for human Enhancer Box (E-box) (AID 2282936); settings: HepG2 E-box cis-reporter transcription, actives raise or lower the signal
Outline: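 Transiently transfected HepG2, endogenous TF-driven reporters, 24 h dosing. Readout: RT-PCR plus capillary electrophoresis of fluorescent reporter fragments. Gain or loss of signal fitted bidirectionally against DMSO baseline.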

[2] = ATG_M_61_CIS: Attagene CIS-FACTORIAL HepG2 Assay for M61 Transcription Factor (Internal Marker) (AID 2282937); settings: HepG2 Attagene CIS-FACTORIAL M61 internal marker reporter; actives raise or lower the signal
Outline: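 Background-control endpoint: HepG2 cells with cis-regulated reporter constructs, 24 h exposure, reporter mRNA detected via fluorescent primer extension and capillary electrophoresis; values from bidirectional fitting with DMSO baseline.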

[3] = ATG_EGR_CIS: Attagene CIS-FACTORIAL HepG2 Assay for human Early Growth Response 1 (EGR1) (AID 2282938); settings: HepG2 Attagene CIS-FACTORIAL EGR reporter mRNA; actives raise or lower the signal
Outline: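 Endpoint derived by bidirectional fitting versus DMSO vehicle. Method: cis-promoter reporter units transfected into HepG2, 24 h dosing, RNA isolation, RT-PCR with 6-FAM primer extension and HpaI digestion, then capillary electrophoresis fluorescence detection.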

[4] = ATG_M_19_CIS: Attagene CIS-FACTORIAL HepG2 Assay for M19 Transcription Factor (Internal Marker) (AID 2282939); settings: HepG2 Attagene CIS-FACTORIAL M19 internal marker reporter; actives raise or lower the signal
Outline: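 Background-control endpoint from a multiplexed HepG2 reporter panel. Cells carrying cis-regulated reporter constructs are treated 24 h, then reporter transcripts are amplified, fluorescently labelled and sized by capillary electrophoresis. DMSO defines baseline.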

[5] = ATG_Ets_CIS: Attagene CIS-FACTORIAL HepG2 Assay for human Erythroblast Transformation Specific (ETS) (AID 2282941); settings: HepG2 ETS cis-reporter transcription, actives raise or lower the signal
Outline: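 Multiplexed reporter transcript profiling: HepG2, 24 h treatment, total RNA to cDNA, PCR, 6-FAM labelling, HpaI cut, capillary electrophoresis. Gain- or loss-of-signal fitted against DMSO.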

[6] = molecular target: Hepatocyte nuclear factor 3-beta (Homo sapiens) (UniProt Q9Y261); assay: ATG_FoxA2_CIS: Attagene CIS-FACTORIAL HepG2 Assay for human Forkhead box A2 (FOXA2) (AID 2282942); settings: HepG2 cis-reporter transcription factor activity, 24 h; actives raise or lower the signal
Sequence of Hepatocyte nuclear factor 3-beta (Homo sapiens) (Q9Y261 whole entry, looked up): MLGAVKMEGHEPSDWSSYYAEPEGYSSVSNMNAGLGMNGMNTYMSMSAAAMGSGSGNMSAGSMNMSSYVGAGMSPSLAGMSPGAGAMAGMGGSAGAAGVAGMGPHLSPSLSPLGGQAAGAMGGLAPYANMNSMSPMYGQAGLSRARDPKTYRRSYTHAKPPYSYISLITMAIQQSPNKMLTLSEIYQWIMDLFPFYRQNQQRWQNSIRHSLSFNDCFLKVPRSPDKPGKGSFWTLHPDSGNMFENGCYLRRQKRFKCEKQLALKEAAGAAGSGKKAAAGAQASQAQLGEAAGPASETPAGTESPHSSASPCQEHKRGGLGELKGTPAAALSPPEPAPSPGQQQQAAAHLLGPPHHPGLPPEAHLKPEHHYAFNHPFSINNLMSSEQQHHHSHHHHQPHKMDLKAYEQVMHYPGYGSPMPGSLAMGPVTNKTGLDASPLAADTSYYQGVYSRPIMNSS
Outline: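 Measured: reporter mRNA induction or loss in HepG2 transiently carrying multiple cis-regulated reporter units, 24 h after dosing. Quantified by RT-PCR plus capillary electrophoresis, normalised to DMSO.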

[7] = ATG_FoxO_CIS: Attagene CIS-FACTORIAL HepG2 Assay for human Forkhead box O (FoxO) (AID 2282943); settings: HepG2 Attagene cis-reporter, FoxO element, mRNA; actives raise or lower the signal
Outline: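 Transfected HepG2 reporter cells exposed to test chemical for 24 h; reporter RNA measured by reverse transcription, PCR and fluorescent capillary electrophoresis; curves fitted for increases and decreases against DMSO.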

[8] = ATG_GATA_CIS: Attagene CIS-FACTORIAL HepG2 Assay for human GATA Binding Protein (AID 2282944); settings: HepG2 GATA cis-element reporter, Attagene multiplex mRNA; actives raise or lower the signal
Outline: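 Endogenous transcription factor activity was captured through cis-promoter-driven reporters in transfected HepG2 cells. After 24 h exposure, reporter transcripts were quantified by RT-PCR with fluorescent capillary electrophoresis, and responses fitted both directions against DMSO.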

[9] = ATG_GLI_CIS: Attagene CIS-FACTORIAL HepG2 Assay for human Zinc Finger Protein GLI1 (AID 2282945); settings: HepG2, Attagene cis-factorial reporter mRNA, GLI element; actives raise or lower the signal
Outline: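 Transiently transfected HepG2 cells report endogenous transcription factor activity via cis-element-driven reporter units. After 24 h compound exposure, reporter mRNA was measured by RT-PCR with capillary electrophoresis; bidirectional fitting against DMSO baseline.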

[10] = molecular target: Bile acid receptor (Homo sapiens) (UniProt Q96RI1); assay: ATG_IR1_CIS: Attagene CIS-FACTORIAL HepG2 Assay for human Nuclear Receptor Subfamily 1 Group H Member 4 (NR1H4), IR1 submotif (AID 2282946); settings: IR1 reporter transcription, actives raise or lower the signal
Sequence of Bile acid receptor (Homo sapiens) (Q96RI1 whole entry, looked up): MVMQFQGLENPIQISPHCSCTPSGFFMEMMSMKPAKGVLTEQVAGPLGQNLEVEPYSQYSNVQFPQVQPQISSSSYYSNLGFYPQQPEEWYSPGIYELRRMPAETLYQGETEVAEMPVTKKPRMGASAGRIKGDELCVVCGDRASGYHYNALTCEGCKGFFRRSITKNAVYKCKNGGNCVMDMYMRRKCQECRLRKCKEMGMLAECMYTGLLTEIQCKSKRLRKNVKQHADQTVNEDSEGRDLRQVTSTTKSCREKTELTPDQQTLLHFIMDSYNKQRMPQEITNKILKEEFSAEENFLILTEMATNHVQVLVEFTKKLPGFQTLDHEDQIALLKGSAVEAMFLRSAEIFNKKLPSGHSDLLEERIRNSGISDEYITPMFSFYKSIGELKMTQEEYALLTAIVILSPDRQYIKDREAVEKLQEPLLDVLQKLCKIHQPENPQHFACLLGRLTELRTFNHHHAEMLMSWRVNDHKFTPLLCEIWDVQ
Outline: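 Fluorescence of capillary-separated, HpaI-digested RT-PCR reporter products gave IR1-element mRNA induction in HepG2 cells 24 h after dosing. Endogenous transcription factors drove the cis-regulated reporters; activity was fitted bidirectionally against DMSO.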

[11] = ATG_GRE_CIS: Attagene CIS-FACTORIAL HepG2 Assay for human Glucocorticoid Response Elements (GRE) (AID 2282947); settings: HepG2 GRE cis-reporter, Attagene multiplex mRNA; actives raise or lower the signal
Outline: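 Read-out: fluorescent reporter-transcript fragments separated by capillary electrophoresis after RT-PCR. Transiently transfected HepG2 cells carrying cis-element-driven reporter units were dosed for 24 h; gain or loss of signal fitted against DMSO control.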

[12] = ATG_ISRE_CIS: Attagene CIS-FACTORIAL HepG2 Assay for human Interferon Regulatory Factor 1 (IRF1) binding to an Interferon-Stimulated Response Element (ISRE) (AID 2282948); settings: HepG2 ISRE cis-reporter (Attagene), mRNA transcription readout; actives raise or lower the signal
Outline: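 Signal reflects induction or loss of ISRE-linked reporter mRNA in transiently transfected HepG2 cells after a 24 h treatment, detected by fluorescent RT-PCR fragments on capillary electrophoresis and normalised to DMSO.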

[13] = ATG_M_32_CIS: Attagene CIS-FACTORIAL HepG2 Assay for M32 Transcription Factor (Internal Marker) (AID 2282949); settings: HepG2 Attagene cis-factorial M32 reporter, mRNA; actives raise or lower the signal;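 note: background control marker of the multiplexed CIS panel rather than a real target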
Outline: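 Using DMSO as baseline, bidirectional curve fits were applied to reporter mRNA signals. These came from transiently transfected HepG2 cells exposed for 24 h, with RNA analysed by RT-PCR, FAM primer extension, HpaI digestion and CE.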

[14] = ATG_M_06_CIS: Attagene CIS-FACTORIAL HepG2 Assay for M06 Transcription Factor (Internal Marker) (AID 2282950); settings: HepG2 Attagene CIS-FACTORIAL M06 internal marker reporter; actives raise or lower the signal
Outline: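 Steps: transfect HepG2 with multiplexed cis-element reporter constructs; dose chemical 24 h; extract RNA with DNase treatment; reverse-transcribe, PCR-amplify, 6-FAM label, HpaI digest; separate fragments by capillary electrophoresis. Activity fitted both directions versus DMSO.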

[15] = molecular target: Hypoxia-inducible factor 1-alpha (Homo sapiens) (UniProt Q16665); assay: ATG_HIF1a_CIS: Attagene CIS-FACTORIAL HepG2 Assay for human Hypoxia Inducible Factor 1 (HIF1A) (AID 2282951); settings: HepG2 Attagene cis-factorial HIF1a reporter transcription; actives raise or lower the signal
Sequence of Hypoxia-inducible factor 1-alpha (Homo sapiens) (Q16665 whole entry, looked up): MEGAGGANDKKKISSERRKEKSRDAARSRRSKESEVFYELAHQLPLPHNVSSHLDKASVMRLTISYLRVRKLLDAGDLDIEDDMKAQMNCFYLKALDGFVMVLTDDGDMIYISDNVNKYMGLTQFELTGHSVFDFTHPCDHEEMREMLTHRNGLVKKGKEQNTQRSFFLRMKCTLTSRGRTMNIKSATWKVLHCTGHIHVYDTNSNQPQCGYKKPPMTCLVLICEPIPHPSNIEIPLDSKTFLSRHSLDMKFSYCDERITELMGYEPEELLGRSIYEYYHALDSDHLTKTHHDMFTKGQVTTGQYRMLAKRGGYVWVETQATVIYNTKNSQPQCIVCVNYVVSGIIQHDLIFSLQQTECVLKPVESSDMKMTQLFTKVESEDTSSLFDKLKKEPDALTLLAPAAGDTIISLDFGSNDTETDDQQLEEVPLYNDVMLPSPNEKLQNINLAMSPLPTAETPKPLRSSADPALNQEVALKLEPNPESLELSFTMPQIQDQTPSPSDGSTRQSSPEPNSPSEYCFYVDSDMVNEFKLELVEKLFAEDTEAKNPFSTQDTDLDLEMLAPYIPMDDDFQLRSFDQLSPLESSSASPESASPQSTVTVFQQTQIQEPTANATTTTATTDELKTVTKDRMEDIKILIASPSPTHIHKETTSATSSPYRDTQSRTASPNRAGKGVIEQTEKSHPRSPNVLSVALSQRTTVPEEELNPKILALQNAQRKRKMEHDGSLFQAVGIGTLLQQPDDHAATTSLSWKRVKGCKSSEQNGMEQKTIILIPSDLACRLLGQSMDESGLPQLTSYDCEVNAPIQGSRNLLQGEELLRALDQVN
Outline: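 Dosed 24 h, transfected HepG2 cells yielded total RNA whose reporter transcripts were RT-PCR-amplified and sized by capillary electrophoresis using fluorescent labelling; DMSO defined baseline, with gain and loss of signal both fitted.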

[16] = molecular target: Hepatocyte nuclear factor 6 (Homo sapiens) (UniProt Q9UBC0); assay: ATG_HNF6_CIS: Attagene CIS-FACTORIAL HepG2 Assay for human Hepatocyte Nuclear Factor 6 (HNF6) (AID 2282952); settings: HepG2 Attagene cis-factorial HNF6 reporter transcription; actives raise or lower the signal
Sequence of Hepatocyte nuclear factor 6 (Homo sapiens) (Q9UBC0 whole entry, looked up): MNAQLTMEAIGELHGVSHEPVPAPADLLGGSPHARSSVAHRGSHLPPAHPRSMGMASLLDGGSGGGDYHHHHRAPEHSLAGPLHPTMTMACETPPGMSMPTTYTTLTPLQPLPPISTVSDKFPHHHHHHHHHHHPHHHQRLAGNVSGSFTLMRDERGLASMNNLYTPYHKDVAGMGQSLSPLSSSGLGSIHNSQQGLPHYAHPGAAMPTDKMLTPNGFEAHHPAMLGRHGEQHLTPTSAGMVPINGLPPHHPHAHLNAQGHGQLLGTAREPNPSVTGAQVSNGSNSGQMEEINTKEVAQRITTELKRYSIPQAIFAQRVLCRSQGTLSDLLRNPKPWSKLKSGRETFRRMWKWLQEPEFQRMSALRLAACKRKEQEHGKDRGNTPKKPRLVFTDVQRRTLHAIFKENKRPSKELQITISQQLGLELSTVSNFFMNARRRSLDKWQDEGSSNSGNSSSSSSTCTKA
Outline: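 Endogenous transcription factor activity in human HepG2 liver cells was captured through cis-regulated reporter constructs. After 24 h treatment, reporter mRNA was measured by RT-PCR with capillary electrophoresis, and activity was fitted in both directions relative to DMSO.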

[17] = ATG_MRE_CIS: Attagene CIS-FACTORIAL HepG2 Assay for human Metal Responsive Element (MRE) (AID 2282954); settings: HepG2 MRE cis-reporter transcription, Attagene multiplex; actives raise or lower the signal
Outline: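 RT-PCR/capillary electrophoresis readout of reporter mRNA, 24 h post-dosing, in HepG2 cells transfected with multiplexed cis-regulated reporter constructs. Gain or loss of signal fitted bidirectionally against DMSO baseline.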

[18] = ATG_PBREM_CIS: Attagene CIS-FACTORIAL HepG2 Assay for human Phenobarbital-responsive Enhancer Module (PBREM) (AID 2282955); settings: HepG2 PBREM cis-reporter, Attagene multiplexed transcription; actives raise or lower the signal
Outline: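 Transfected liver-derived HepG2 cells exposed 24 h; PBREM reporter transcript quantified via RT-PCR and capillary electrophoresis, with activity in either direction referenced to DMSO.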

[19] = molecular target: Heat shock factor protein 1 (Homo sapiens) (UniProt Q00613); assay: ATG_HSE_CIS: Attagene CIS-FACTORIAL HepG2 Assay for human Heat Shock Transcription Factor 1 (HSE) (AID 2282953); settings: HepG2 HSE cis-reporter, Attagene RNA transcription; actives raise or lower the signal
Sequence of Heat shock factor protein 1 (Homo sapiens) (Q00613 whole entry, looked up, the tested form may be a part): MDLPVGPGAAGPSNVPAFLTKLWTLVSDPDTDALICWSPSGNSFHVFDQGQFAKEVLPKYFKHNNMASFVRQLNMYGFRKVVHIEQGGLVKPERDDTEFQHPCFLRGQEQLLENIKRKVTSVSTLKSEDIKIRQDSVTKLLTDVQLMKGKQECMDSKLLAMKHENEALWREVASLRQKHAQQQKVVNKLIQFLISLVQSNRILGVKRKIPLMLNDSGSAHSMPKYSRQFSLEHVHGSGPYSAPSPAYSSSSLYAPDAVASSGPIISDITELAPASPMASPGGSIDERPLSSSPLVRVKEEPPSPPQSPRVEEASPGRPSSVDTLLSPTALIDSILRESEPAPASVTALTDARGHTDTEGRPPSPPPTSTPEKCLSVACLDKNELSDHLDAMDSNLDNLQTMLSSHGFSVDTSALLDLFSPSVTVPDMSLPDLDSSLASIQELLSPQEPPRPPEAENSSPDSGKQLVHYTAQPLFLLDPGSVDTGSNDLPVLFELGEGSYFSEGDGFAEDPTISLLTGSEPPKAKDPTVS
Outline: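 Cells were transfected with cis-element-driven reporter constructs, dosed for 24 h, then total RNA was reverse-transcribed and reporter cDNA amplified, FAM-labelled and digested with HpaI. Fragments were resolved by capillary electrophoresis; gain or loss was fitted against DMSO.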

[20] = ATG_ERE_CIS: Attagene CIS-FACTORIAL HepG2 Assay for Estrogen Response Element (ERE) (AID 2282940); settings: HepG2 ERE cis-reporter, Attagene RNA transcript; actives raise or lower the signal
Outline: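 Cells used were human hepatoma HepG2, transfected with multiple reporter transcription units under cis-regulatory promoters. Reporter mRNA, read 24 h post-dosing via fluorescent RT-PCR products on capillary electrophoresis, was fitted bidirectionally relative to DMSO.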

Measured: AC50

CC(=O)OC1CC(C)OC(C)O1 (stereo not given)
inactive: [1] | [2] | [3] | [4] | [5] | [6] | [7] | [8] | [9] | [10] | [11] | [12] | [13] | [14] | [15] | [16] | [17] | [18]

C=CCCCCCCCCCCCC
inactive: [1] | [2] | [3] | [4] | [5] | [6] | [7] | [8] | [9] | [10] | [11] | [12] | [14] | [15] | [16] | [19] | [18]

CCC(C)N(C)C(=O)c1cc2ccccc2c(-c2ccccc2Cl)n1 (stereo not given)
inactive: [1] | [2] | [4] | [20] | [5] | [6] | [7] | [8] | [9] | [14] | [16]
active: [3] 62.5 µM | [12] 89 µM | [19] 101 µM

CCCCC(CC)CO (stereo not given)
inactive: [1] | [2] | [3] | [4] | [5] | [6] | [7] | [8] | [9] | [10] | [11] | [12] | [13] | [14] | [15] | [16] | [19] | [17] | [18]

CCCCCCCCCCCCCCCCO
inactive: [1] | [2] | [3] | [4] | [20] | [5] | [6] | [7] | [8] | [9] | [11] | [12] | [14] | [15] | [16] | [19] | [17] | [18]

Nc1nc(Cl)nc2c1ncn2[C@H]1C[C@H](O)[C@@H](CO)O1
inactive: [2] | [3] | [4] | [5] | [6] | [7] | [8] | [9] | [10] | [11] | [12] | [13] | [14] | [16] | [19] | [17] | [18]
active: [1] 11.4 µM

Cc1cc(Cc2ccc(N)c(C)c2)ccc1N
inactive: [1] | [2] | [3] | [4] | [5] | [6] | [7] | [8] | [9] | [10] | [11] | [12] | [14] | [15] | [16] | [19] | [17] | [18]

CCCCCCCCCCCCCCOS(=O)(=O)O
inactive: [1] | [2] | [3] | [4] | [20] | [5] | [6] | [7] | [8] | [9] | [11] | [12] | [14] | [15] | [16] | [19] | [17] | [18]
